Outcome and AC50 data for 21 compounds are collected here from PubChem BioAssay (EPA / NIEHS).

Assay [1] addresses Estrogen receptor (Homo sapiens) (UniProt P03372). Kind of assay: OT_ER_ERaERa_0480: Odyssey Thera (OT) 8-hour HEK293T Protein-Complementation Assay for Estrogen Receptor-alpha/-alpha Homodimer (AID 2283351).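 Also: rise in fluorescence from reassembled reporter fragments on ERα LBD homodimer in nucleus or whole cell.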 The method in brief:
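The readout is complementation of fragments fused to the human ER alpha ligand-binding domain (aa 310-547), stably expressed in HEK293T cells. After 8 h of exposure, the increase in nuclear/cytoplasmic fluorescence was measured by laser scanning cytometry and fitted relative to DMSO.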

Assay [2] addresses T1, Estrogen receptor (Homo sapiens) + Estrogen receptor beta (Homo sapiens) (UniProt P03372+Q92731). Put plainly: OT_ER_ERaERb_0480: Odyssey Thera (OT) 8-hour HEK293T Protein-Complementation Assay for Estrogen Receptor-alpha/-beta Heterodimer (AID 2283352). The method in brief: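 HEK293T cells expressing ER-alpha/ER-beta LBD fusions to complementary reporter fragments were dosed with compound for 8 hours. Heterodimer formation was read as increased nuclear (agonist) or nuclear plus cytoplasmic (antagonist) mean fluorescence intensity versus DMSO vehicle.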

Assay [3] addresses rat Mineralocorticoid Receptor (MR), Nr3c2 (gene 25672) (UniProt P22199). Put plainly: NVS_NR_rMR: NovaScreen (NVS) Nuclear Receptor Binding Assay for rat Mineralocorticoid Receptor (MR) (AID 2283355). In a few lines:
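Cell-free radioligand binding to MR in adrenalectomized rat brain supernatant, scintillation counted 24 h after dosing. Loss of signal versus DMSO baseline marks displacement. Primary screen in duplicate at 25 uM; actives retested as concentration series.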

Assay [4] addresses T1, Estrogen receptor (Homo sapiens) + Estrogen receptor beta (Homo sapiens). Kind of assay: OT_ER_ERaERb_1440: Odyssey Thera (OT) 24-hour HEK293T Protein-Complementation Assay for Estrogen Receptor-alpha/-beta Homodimer (AID 2283356).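 Also: heteromer of ER alpha and ER beta binding domains; hits raise reporter fluorescence and both agonists and antagonists give an increase.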 In a few lines:
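HEK293T cells stably expressing a PCA pair of ERα LBD (aa 310-547) and ERβ LBD (aa 263-489) were dosed for 24 h. Fluorescence intensity increase versus DMSO vehicle was fitted as gain-of-signal.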

The target of assay [5] is Estrogen receptor beta (Homo sapiens) (UniProt Q92731). Kind of assay: OT_ER_ERbERb_0480: Odyssey Thera (OT) 8-hour HEK293T Protein-Complementation Assay for Estrogen Receptor-beta/-beta Homodimer (AID 2283357).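 Also: active means signal gain over DMSO baseline.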 The method in brief: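 Readout: increase in mean fluorescence intensity (nucleus for agonists; nucleus plus cytoplasm for antagonists) relative to DMSO, from a reporter-fragment complementation of human ER-beta LBD homodimer in HEK293T cells dosed 8 hours.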

For assay [6], the target named is Androgen Receptor/SRC-1 Co-activator, AR (gene 367) (UniProt P10275). Kind of assay: OT_AR_ARSRC1_0960: Odyssey Thera (OT) 16-hour HEK293T Protein-Complementation Assay for Androgen Receptor/SRC-1 Co-activator (AID 2283353).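 Also: actives raise the signal above DMSO so potency reflects increased AR and SRC-1 complex.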 In a few lines:
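HEK293T cells stably expressing AR and SRC-1 fused to Venus YFP fragments, imaged 16 h after dosing. Nuclear/cytoplasmic fluorescence ratio at 488 nm from at least 400 cells per image; gain of signal relative to DMSO.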

For assay [7] the target is unchanged. Kind of assay: OT_AR_ARSRC1_0480: Odyssey Thera (OT) 8-hour HEK293T Protein-Complementation Assay for Androgen Receptor/SRC-1 Co-activator (AID 2283354).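 Also: hits raise the complementation signal above DMSO so AC50 marks enhancers.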 In a few lines: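 HEK293T cells stably expressing AR and SRC-1 fused to split Venus YFP fragments via (Gly4Ser)2 linkers were read 8 h after compound dosing. Complementation was imaged at 488 and 635nm, and nuclear/cytoplasmic fluorescence ratio (488nm) was taken over ≥400 cells; gain-of-signal versus DMSO.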

Assay [8] deals with Bile acid receptor (Homo sapiens) (UniProt Q96RI1). Kind of assay: NVS_NR_hFXR_Antagonist: NovaScreen (NVS) Nuclear Receptor Binding Assay for human Farnesoid X Receptor Antagonism (FXR) (AID 2283350). The method in brief:
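Cell-free TR-FRET ligand-binding read-out on human FXR (NR1H4) in antagonist mode, measured 1 h after dosing. Primary screen in duplicate at 25 uM, actives retested in concentration series; signal loss scored versus DMSO.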

In assay [9] the target is human Peroxisome Proliferator-activated Receptor alpha (PPARa), PPARA (gene 5465) (UniProt Q07869). Kind of assay: NVS_NR_hPPARa: NovaScreen (NVS) Nuclear Receptor Binding Assay for human Peroxisome Proliferator-activated Receptor alpha (PPARa) (AID 2283359).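 Also: activity means loss of TR-FRET signal versus DMSO baseline.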 The method in brief:
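Cell-free binding assay with extracted human protein, read by TR-FRET 1 h after chemical dosing. Loss of signal relative to DMSO baseline indicates binding. Primary screen used duplicate single concentration (25 uM); actives followed up in concentration series.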

Assay [10] deals with Retinoic acid receptor alpha (Homo sapiens) (UniProt P10276). Put plainly: NVS_NR_hRAR_Antagonist: NovaScreen (NVS) Nuclear Receptor Binding Assay for human Retinoic Acid Alpha Receptor Antagonism (RAR) (AID 2283358). In a few lines:
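Cell-free TR-FRET binding assay on extracted receptor protein, run in antagonist mode; signal read 2 hours after chemical dosing. Loss of signal was fitted relative to DMSO baseline. Screened at 25 uM in duplicate, actives followed up in concentration series.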

By AC50 is commonly meant the midpoint of the concentration-response curve, whichever way the signal moves.

Where “and” joins values, the source holds several entries; their conditions need not be identical. Equal entries are not always repeated. Records with an inconclusive call do not appear. Some compounds were tested as several samples or in several runs, with calls that do not always agree. Calls of active or inactive are those of the source. The calls were made as follows: active = hit-call score of the fitted dose curve at least 0.9, where 1 is the maximum; inconclusive = response in the unintended direction; inactive = score below 0.9.

T1 sequence (P03372 whole entry, looked up, the tested form may be a part): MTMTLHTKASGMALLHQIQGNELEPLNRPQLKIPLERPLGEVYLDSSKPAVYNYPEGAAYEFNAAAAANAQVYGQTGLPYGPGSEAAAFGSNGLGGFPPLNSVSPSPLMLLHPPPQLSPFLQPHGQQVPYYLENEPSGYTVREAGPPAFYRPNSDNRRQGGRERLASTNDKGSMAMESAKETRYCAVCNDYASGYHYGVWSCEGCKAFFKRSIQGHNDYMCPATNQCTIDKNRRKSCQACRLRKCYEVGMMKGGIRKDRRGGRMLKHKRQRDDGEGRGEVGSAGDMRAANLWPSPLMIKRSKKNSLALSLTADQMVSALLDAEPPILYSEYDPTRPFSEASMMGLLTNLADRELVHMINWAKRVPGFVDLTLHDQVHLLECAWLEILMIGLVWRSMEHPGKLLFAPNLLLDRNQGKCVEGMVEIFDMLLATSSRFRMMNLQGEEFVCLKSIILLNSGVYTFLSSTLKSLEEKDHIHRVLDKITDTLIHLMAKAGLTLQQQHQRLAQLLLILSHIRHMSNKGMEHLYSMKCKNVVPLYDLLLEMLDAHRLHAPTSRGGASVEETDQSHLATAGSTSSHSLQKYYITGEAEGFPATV
T1 sequence (Q92731 whole entry, looked up, the tested form may be a part): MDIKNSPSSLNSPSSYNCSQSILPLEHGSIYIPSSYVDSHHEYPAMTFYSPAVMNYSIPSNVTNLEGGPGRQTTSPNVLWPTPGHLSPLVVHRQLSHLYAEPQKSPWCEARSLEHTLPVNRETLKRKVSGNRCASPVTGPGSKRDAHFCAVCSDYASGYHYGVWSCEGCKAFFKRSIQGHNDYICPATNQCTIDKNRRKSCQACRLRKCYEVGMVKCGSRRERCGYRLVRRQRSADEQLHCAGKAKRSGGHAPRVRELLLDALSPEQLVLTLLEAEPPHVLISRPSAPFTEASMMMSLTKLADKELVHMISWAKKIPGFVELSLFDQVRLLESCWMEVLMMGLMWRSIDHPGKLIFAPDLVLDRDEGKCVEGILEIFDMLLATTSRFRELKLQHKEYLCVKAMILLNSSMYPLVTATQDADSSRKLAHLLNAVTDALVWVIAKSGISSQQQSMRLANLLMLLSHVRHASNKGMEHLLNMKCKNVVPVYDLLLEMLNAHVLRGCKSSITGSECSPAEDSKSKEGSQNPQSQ
Estrogen receptor (Homo sapiens), sequence (P03372 whole entry, looked up, the tested form may be a part): as the sequence (P03372 whole entry, looked up, the tested form may be a part) above
Androgen Receptor/SRC-1 Co-activator, AR (gene 367), sequence (P10275 whole entry, looked up, the tested form may be a part): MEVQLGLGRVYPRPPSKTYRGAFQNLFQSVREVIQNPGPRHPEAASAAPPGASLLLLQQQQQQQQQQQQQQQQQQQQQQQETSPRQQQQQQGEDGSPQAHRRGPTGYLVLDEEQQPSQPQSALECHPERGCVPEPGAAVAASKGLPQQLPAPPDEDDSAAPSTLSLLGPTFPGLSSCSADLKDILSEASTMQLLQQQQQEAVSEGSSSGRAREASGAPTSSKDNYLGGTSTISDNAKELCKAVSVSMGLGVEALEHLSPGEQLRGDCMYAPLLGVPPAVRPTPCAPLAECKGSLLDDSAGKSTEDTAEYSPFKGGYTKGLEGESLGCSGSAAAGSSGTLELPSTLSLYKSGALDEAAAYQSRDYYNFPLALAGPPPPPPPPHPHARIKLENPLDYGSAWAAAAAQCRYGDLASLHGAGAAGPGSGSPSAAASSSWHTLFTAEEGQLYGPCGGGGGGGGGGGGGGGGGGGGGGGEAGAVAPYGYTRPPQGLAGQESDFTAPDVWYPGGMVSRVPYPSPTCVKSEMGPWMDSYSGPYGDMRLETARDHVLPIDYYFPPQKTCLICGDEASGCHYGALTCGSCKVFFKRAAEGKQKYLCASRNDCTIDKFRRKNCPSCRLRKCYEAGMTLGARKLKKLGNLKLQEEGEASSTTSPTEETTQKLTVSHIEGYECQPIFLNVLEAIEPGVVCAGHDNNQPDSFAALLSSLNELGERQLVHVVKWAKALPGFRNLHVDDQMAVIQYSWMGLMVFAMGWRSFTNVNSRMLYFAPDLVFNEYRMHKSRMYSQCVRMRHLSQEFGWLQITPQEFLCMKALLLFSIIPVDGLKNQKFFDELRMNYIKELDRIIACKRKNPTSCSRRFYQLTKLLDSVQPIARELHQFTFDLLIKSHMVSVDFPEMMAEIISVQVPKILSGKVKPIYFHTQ
Bile acid receptor (Homo sapiens), sequence (Q96RI1 whole entry, looked up): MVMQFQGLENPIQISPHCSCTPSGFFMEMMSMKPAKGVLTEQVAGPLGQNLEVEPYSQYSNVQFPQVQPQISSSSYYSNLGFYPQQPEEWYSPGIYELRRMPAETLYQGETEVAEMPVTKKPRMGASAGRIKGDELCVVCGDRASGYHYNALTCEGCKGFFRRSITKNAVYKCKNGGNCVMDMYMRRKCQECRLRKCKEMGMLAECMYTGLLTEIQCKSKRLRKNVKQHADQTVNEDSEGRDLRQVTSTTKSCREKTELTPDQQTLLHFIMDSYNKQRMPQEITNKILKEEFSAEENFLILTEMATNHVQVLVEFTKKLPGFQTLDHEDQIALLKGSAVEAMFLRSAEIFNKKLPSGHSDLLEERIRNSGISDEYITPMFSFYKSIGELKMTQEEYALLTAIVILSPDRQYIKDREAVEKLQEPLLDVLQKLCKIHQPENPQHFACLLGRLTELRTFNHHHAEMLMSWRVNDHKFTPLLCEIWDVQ
Estrogen receptor beta (Homo sapiens), sequence (Q92731 whole entry, looked up, the tested form may be a part): as the sequence (Q92731 whole entry, looked up, the tested form may be a part) above
rat Mineralocorticoid Receptor (MR), Nr3c2 (gene 25672), sequence (P22199 whole entry, looked up): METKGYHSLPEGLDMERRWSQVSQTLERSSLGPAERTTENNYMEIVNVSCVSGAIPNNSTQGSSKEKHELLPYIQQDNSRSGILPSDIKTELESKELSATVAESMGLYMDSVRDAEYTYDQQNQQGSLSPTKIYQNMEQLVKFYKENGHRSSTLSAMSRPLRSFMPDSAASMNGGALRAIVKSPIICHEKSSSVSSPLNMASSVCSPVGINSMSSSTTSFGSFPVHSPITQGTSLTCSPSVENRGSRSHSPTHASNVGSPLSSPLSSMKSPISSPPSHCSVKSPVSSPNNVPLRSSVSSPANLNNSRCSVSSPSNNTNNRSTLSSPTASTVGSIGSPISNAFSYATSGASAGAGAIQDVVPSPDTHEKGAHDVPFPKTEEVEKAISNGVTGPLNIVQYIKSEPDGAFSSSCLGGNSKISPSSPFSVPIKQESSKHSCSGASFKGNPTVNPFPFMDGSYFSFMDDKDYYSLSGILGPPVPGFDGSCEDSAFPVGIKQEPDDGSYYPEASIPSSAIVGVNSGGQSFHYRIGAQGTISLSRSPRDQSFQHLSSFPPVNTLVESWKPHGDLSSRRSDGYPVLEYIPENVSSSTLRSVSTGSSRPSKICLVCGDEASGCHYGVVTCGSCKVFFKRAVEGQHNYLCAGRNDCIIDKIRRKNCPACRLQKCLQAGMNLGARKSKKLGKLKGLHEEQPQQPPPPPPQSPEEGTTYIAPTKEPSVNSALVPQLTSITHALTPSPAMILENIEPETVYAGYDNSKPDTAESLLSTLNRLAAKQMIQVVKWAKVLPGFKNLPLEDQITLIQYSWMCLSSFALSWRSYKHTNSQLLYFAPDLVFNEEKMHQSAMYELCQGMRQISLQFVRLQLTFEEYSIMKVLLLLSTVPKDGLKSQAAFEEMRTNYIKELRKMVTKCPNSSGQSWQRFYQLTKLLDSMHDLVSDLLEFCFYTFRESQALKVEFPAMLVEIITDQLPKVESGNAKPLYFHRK
human Peroxisome Proliferator-activated Receptor alpha (PPARa), PPARA (gene 5465), sequence (Q07869 whole entry, looked up): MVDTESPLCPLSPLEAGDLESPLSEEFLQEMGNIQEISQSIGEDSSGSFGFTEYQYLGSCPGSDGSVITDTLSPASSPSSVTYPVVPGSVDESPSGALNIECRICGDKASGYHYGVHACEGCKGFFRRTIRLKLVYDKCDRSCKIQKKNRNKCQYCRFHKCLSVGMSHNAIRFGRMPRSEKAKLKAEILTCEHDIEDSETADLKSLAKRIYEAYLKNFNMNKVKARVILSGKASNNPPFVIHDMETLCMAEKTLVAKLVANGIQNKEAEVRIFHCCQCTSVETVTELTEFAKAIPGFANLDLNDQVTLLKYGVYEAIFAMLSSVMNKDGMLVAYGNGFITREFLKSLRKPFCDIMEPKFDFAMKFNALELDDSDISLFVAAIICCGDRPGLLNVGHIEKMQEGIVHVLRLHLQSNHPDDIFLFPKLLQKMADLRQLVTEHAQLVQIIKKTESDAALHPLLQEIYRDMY
Retinoic acid receptor alpha (Homo sapiens), sequence (P10276 whole entry, looked up): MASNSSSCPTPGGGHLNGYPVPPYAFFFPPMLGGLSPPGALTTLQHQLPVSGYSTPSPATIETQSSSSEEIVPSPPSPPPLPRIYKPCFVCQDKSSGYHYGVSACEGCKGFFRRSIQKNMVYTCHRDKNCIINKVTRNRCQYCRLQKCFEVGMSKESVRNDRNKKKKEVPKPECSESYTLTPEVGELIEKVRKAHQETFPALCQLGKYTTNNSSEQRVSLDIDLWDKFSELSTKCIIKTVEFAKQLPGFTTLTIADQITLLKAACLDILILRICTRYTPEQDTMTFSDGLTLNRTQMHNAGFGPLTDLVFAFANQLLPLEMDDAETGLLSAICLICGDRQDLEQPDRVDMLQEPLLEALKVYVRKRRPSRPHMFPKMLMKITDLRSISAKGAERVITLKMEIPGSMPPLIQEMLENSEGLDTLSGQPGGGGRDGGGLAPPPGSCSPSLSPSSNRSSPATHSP

On to `COCCO`, for which the compound was classed as inactive in assay [1].

On to `CCN(Cc1c(F)cccc1Cl)c1c([N+](=O)[O-])cc(C(F)(F)F)cc1[N+](=O)[O-]`, for which the AC50 was 9.68 µM (active) in assay [1], 7.66 µM (active) in assay [2] and 10.3 µM (active) in assay [4]. The outcome in assay [3] and in assay [5] was inactive.

Consider `Cc1nn(C)c(Oc2ccccc2)c1C=NOCc1ccc(C(=O)OC(C)(C)C)cc1`, for which the outcome in [1], in assay [2], in assay [6], in assay [7], in [4] and in assay [5] was inactive.

For `CCOC(=O)COc1cc(-n2ncc(C(F)(F)F)c(C)c2=O)c(F)cc1Cl`, the outcome in assay [1], in assay [2], in assay [6], in assay [7] and in [4] was inactive.

As to `CCCCOC(=O)C(C)Oc1ccc(Oc2ccc(C(F)(F)F)cn2)cc1` (stereo not drawn), the compound was called inactive in [1], in [2], in assay [4] and in assay [5].

On to `CCCOC(=O)c1ccc(C(=O)OCCC)nc1`, for which the compound was classed as inactive in assay [1], in [2], in [7], in assay [4] and in [5].

Regarding `N#CSCSc1nc2ccccc2s1`, the AC50 in assay [8] was 4.96 µM (active); in [6] it was 12.1 µM (active); in [7] it was 21.9 µM (active). The result in [1], in [4] and in assay [5] was inactive.

Turning to `COC(=O)c1ccccc1S(=O)(=O)NC(=O)Nc1nc(OC(F)F)cc(OC(F)F)n1`, in [8], the outcome was inactive.

With `CCOC(=O)c1ccc(O)cc1`, the AC50 is 59.9 µM (active) and 41.1 µM (active) and 59.6 µM (active) in assay [1]; 30.6 µM (active) and 27.1 µM (active) and 28 µM (active) in [2]; 32.2 µM (active) and 26.9 µM (active) and 26.8 µM (active) in assay [4]; 27.8 µM (active) and 33.1 µM (active) and 31.7 µM (active) in assay [5]. The result in assay [1], in [2], in assay [4], in assay [5] and in assay [9] was inactive.

As for `O=C(O)c1ccccc1`, in assay [1], the outcome was inactive.

Take `Oc1ccc(C(c2ccc(O)cc2)C(Cl)(Cl)Cl)cc1`: in assay [8], the compound was classed as inactive.

As for `O=C(c1ccccc1)C1CCCCC1`, the concentration at half-maximal activity (AC50) in assay [1] is 56.4 µM (active) and 39.5 µM (active). In addition, the outcome in assay [1], in assay [6], in assay [7] and in assay [9] was inactive.

As to `O=C(Nc1ccc([N+](=O)[O-])cc1Cl)c1cc(Cl)ccc1O`, the compound was called inactive in [1], in [2], in assay [4] and in assay [5].

As to `CCOC(=O)C(C)Oc1ccc(Oc2cnc3cc(Cl)ccc3n2)cc1` (stereo not drawn), in [1], the call was inactive.

As to `CC(=O)S[C@@H]1CC2=CC(=O)CC[C@]2(C)[C@H]2CC[C@@]3(C)[C@@H](CC[C@@]34CCC(=O)O4)[C@H]12`, the result in assay [1], in assay [2], in [4] and in assay [5] was inactive.

With `O=C(c1ccc(O)cc1O)c1ccc(O)cc1O`, the AC50 in assay [1] was 6.81 µM (active) and 6.26 µM (active) and 6.64 µM (active); in assay [2], 2.03 µM (active) and 1.72 µM (active) and 2.14 µM (active); in assay [6], 10.2 µM (active) and 9.93 µM (active) and 10.7 µM (active); in [7], 11.1 µM (active) and 8.01 µM (active) and 9.37 µM (active); in assay [4] it was 12.6 µM (active) and 8.31 µM (active) and 9.09 µM (active); in [5], 1.6 µM (active) and 1.63 µM (active) and 1.4 µM (active).

`COC(=O)c1ccccc1C(=O)O`: the outcome in [1], in assay [2], in assay [4], in [5] and in assay [10] was inactive.

With `CCSC(=O)N(CC(C)C)CC(C)C`, the call in assay [1], in assay [2], in assay [6], in assay [7], in [3] and in [4] was inactive. For the same compound, the compound was classed as inactive in [5].

Consider `COC(=O)c1cccc(C)c1S(=O)(=O)NC(=O)Nc1nc(OCC(F)(F)F)nc(N(C)C)n1`, for which the compound was called inactive in [8].

`CCCN(CCC)C(=O)SCC`: the result in [1], in assay [2], in assay [6], in [7], in [3] and in assay [4] was inactive. Moreover, the compound was called inactive in assay [5].

In the case of `COc1c(Cl)ccc(Cl)c1C(=O)O`, the compound was classed as inactive in [1], in assay [2], in assay [4] and in assay [5].
